Common to all, as to assay: DAPPL (digital affinity profiling via proximity ligation, sequencing); 10 mM Tris-HCl pH 7.5, 50 mM NaCl, 1 mM DTT, 4% glycerol, room temperature, 30 min; GST-TFs on glutathione beads, 16-mer random dsDNA library, 0.1% formaldehyde crosslink after washing; high values mean tight binding
Test [1] has as its target T1, FLI1 (Homo sapiens, UniProt Q01543 1-452).
T1 sequence: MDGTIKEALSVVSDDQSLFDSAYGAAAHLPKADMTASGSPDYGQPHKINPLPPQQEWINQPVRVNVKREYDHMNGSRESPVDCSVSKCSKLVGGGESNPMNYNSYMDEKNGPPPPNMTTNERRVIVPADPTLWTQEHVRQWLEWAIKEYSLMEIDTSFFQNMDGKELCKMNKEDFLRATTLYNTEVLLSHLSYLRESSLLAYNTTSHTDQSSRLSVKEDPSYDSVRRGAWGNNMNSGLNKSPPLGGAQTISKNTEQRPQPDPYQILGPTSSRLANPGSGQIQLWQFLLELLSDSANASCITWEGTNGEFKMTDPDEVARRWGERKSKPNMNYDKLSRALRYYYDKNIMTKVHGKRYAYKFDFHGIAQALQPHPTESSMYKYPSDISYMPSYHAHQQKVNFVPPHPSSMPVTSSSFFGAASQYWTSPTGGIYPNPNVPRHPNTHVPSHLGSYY
As to conditions: protein: recombinant; tags: N-terminal GST; dsDNA, one strand shown. Summed up:
(§1)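 Yeast served to express human transcription factors as GST fusions, which were then captured on glutathione beads and labelled with DNA barcodes. Pooled with a tag-only sample, they were incubated with 200 nmole of a 16-mer random double-stranded DNA library for 30 min at room temperature in Tris/NaCl/DTT/glycerol buffer, washed, crosslinked with 0.1% formaldehyde, ligated by proximity, amplified by PCR and sequenced. Dividing each hexamer's read frequency for a factor by its frequency for the tag-only sample gives the binding signal.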

In test [2] the target is T2, ELK1 (Homo sapiens, UniProt P19419 1-428).
T2 sequence: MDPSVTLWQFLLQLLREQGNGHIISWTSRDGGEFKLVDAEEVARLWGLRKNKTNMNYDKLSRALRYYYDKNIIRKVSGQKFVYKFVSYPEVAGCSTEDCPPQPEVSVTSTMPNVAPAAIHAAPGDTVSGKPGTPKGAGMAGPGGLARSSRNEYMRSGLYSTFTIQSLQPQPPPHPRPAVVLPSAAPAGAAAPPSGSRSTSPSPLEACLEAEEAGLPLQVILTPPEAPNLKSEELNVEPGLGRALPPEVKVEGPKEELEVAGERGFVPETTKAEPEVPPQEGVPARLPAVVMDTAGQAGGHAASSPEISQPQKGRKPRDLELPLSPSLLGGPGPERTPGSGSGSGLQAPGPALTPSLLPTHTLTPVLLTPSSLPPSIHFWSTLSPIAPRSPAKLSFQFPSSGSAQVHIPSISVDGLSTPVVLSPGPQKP
As to conditions: protein: recombinant; tags: N-terminal GST; dsDNA, one strand shown. Summed up: as §1

The target in test [3] is T3, GABPA (Homo sapiens, UniProt Q06546 1-454).
T3 sequence: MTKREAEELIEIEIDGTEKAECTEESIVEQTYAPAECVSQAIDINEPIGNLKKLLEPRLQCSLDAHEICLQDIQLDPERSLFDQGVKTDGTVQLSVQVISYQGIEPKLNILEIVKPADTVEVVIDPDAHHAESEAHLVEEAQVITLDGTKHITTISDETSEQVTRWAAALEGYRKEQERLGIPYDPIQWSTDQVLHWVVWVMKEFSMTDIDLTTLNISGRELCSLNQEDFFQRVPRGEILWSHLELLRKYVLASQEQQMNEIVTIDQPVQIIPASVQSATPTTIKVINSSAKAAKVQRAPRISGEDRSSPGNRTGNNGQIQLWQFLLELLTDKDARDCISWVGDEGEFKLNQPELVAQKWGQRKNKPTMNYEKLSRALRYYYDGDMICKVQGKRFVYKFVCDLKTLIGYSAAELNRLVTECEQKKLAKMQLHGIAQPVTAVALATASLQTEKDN
As to conditions: protein: recombinant; tags: N-terminal GST; dsDNA, one strand shown. Summed up: as §1

Test [4] concerns the target T4, ERG (Homo sapiens, UniProt P11308 1-479).
T4 sequence: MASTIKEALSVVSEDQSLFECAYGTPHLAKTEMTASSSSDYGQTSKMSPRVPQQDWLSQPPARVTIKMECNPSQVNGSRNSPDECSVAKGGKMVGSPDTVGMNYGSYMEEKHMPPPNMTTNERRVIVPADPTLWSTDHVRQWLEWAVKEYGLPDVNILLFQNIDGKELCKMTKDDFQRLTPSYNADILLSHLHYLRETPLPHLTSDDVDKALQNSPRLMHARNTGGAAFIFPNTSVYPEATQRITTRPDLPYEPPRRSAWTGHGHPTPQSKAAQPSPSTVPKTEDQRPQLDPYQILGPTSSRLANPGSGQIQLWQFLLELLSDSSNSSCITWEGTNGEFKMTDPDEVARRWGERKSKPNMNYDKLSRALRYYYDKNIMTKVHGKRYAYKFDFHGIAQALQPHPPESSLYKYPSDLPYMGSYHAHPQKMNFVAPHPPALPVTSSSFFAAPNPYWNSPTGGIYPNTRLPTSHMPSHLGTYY
The note with it: protein: recombinant; tags: N-terminal GST; dsDNA, one strand shown. Summed up:
as §1

The target in test [5] is ELF1 (Homo sapiens, UniProt P32519 1-619). As to conditions: protein: recombinant; tags: N-terminal GST; dsDNA, one strand shown. Summed up: as §1
Chain of ELF1 (P32519 whole entry): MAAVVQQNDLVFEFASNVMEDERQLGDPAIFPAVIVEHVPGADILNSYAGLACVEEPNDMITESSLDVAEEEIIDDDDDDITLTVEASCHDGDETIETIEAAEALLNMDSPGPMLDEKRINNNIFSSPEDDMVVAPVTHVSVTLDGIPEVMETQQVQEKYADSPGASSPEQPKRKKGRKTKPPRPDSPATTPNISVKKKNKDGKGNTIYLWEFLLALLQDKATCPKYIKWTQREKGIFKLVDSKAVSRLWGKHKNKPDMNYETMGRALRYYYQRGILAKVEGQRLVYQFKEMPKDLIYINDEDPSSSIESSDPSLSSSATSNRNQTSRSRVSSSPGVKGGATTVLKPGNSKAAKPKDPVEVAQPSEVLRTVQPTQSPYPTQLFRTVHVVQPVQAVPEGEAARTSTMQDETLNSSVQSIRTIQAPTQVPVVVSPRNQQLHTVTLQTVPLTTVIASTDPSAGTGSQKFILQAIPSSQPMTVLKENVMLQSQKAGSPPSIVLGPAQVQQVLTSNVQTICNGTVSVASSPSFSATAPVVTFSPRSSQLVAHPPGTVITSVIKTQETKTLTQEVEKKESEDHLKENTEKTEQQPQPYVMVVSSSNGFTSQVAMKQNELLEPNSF
In test [6] the target is T5, EHF (Homo sapiens, UniProt Q9NZC4 1-300).
T5 sequence: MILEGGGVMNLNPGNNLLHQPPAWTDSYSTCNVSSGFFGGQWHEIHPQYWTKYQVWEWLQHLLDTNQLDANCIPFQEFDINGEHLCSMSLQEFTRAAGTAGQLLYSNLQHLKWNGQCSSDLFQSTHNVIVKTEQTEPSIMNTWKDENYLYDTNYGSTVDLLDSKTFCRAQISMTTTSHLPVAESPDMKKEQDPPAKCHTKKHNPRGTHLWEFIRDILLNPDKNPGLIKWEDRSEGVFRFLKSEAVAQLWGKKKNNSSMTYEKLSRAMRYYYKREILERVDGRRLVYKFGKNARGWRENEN
The note with it: protein: recombinant; tags: N-terminal GST; dsDNA, one strand shown. Summed up: as §1

The target in test [7] is SPI1 (Homo sapiens, UniProt P17947 1-270). As to conditions: protein: recombinant; tags: N-terminal GST; dsDNA, one strand shown. Summed up:
as §1

Test [8] concerns the target SPIB (Homo sapiens, UniProt Q01892 1-262). The note with it: protein: recombinant; tags: N-terminal GST; dsDNA, one strand shown. Summed up:
as §1

The target of test [9] is T6, ELK3 (Homo sapiens, UniProt P41970 1-407).
T6 sequence: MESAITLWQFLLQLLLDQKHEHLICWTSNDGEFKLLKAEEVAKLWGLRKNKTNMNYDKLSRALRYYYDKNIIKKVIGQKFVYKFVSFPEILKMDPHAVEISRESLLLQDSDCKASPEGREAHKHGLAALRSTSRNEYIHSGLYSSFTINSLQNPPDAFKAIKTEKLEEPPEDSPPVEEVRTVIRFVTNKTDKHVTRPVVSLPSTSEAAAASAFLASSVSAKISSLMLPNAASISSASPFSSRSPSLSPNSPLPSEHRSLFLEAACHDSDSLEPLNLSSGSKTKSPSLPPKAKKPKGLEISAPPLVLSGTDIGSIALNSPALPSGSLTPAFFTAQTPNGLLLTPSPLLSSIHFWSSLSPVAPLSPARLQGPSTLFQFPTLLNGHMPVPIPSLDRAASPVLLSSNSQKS
The note with it: protein: recombinant; tags: N-terminal GST; dsDNA, one strand shown. Summed up:
as §1

Test [10] addresses T7, FEV (Homo sapiens, UniProt Q99581 1-238).
T7 sequence: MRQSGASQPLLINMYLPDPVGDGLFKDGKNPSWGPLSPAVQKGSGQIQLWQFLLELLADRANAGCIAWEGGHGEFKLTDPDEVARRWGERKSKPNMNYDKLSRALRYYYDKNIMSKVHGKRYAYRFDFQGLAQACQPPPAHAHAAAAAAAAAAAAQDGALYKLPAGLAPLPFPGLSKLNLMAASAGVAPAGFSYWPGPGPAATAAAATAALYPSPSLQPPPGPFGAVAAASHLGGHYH
The note with it: protein: recombinant; tags: N-terminal GST; dsDNA, one strand shown. Summed up: as §1

The target of test [11] is ETV5 (Homo sapiens, UniProt P41161 1-510). As to conditions: protein: recombinant; tags: N-terminal GST; dsDNA, one strand shown. Summed up: as §1
Chain of ETV5 (P41161 whole entry): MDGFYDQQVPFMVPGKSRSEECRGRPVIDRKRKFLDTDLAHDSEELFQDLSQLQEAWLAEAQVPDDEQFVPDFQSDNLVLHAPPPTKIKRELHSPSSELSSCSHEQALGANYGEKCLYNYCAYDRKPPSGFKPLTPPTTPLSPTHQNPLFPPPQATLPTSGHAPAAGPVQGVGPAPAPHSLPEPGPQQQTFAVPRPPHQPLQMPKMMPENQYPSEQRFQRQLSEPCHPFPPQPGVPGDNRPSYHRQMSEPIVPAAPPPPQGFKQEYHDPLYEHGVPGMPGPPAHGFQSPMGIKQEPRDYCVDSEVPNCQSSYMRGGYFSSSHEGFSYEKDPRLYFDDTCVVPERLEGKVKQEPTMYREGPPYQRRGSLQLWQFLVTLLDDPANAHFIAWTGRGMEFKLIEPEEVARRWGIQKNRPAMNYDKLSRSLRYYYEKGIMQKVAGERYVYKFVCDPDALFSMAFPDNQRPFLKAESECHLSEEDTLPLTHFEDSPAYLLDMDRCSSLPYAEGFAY
Test [12] deals with HSF1 (Homo sapiens, UniProt Q00613 1-529). The note with it: protein: recombinant; tags: N-terminal GST; chain copies: 3; dsDNA, one strand shown. Summed up:
as §1

Test [13] has as its target T8, SPIC (Homo sapiens, UniProt Q8N5J4 1-248).
T8 sequence: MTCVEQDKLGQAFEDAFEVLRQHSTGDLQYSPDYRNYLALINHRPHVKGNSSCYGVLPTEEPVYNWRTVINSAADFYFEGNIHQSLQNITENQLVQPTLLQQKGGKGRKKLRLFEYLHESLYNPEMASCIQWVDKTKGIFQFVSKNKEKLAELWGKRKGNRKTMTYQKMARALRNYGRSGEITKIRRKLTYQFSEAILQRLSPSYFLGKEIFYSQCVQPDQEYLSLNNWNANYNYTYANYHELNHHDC
As to conditions: protein: recombinant; tags: N-terminal GST; dsDNA, one strand shown. Summed up: as §1

The target in test [14] is ELF4 (Homo sapiens, UniProt Q99607 1-663). The note with it: protein: recombinant; tags: N-terminal GST; dsDNA, one strand shown. Summed up: as §1
Chain of ELF4 (Q99607 whole entry): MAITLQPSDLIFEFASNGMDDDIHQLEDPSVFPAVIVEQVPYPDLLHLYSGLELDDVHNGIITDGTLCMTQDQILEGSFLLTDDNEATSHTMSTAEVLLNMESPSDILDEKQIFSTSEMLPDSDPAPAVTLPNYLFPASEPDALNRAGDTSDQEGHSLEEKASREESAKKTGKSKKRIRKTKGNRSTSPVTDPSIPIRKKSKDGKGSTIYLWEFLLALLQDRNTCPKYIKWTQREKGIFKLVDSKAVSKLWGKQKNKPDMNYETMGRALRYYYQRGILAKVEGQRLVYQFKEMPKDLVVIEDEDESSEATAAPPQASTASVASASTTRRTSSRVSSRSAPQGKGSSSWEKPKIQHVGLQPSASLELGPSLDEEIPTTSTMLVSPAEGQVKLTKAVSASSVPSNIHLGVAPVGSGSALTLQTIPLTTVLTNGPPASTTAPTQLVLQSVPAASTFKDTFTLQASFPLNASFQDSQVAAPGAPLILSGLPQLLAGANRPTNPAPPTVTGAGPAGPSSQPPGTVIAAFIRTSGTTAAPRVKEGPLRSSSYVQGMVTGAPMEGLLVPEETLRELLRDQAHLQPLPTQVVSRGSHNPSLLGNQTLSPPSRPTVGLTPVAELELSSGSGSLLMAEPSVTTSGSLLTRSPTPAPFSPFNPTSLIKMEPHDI
The target of test [15] is T9, ELK4 (Homo sapiens, UniProt P28324-2 1-405).
T9 sequence: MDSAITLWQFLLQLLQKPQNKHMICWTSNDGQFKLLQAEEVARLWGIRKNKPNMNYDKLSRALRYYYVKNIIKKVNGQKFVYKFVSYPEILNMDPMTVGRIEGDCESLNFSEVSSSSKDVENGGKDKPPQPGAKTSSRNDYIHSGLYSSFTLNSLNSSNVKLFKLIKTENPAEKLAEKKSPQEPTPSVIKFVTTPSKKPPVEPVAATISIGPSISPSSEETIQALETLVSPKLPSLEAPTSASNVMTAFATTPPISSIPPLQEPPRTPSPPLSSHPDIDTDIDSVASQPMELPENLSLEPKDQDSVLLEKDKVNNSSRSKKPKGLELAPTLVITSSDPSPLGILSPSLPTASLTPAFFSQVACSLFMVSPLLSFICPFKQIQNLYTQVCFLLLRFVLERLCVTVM
As to conditions: protein: recombinant; tags: N-terminal GST; dsDNA, one strand shown. Summed up:
as §1

The target of test [16] is T10, ETV2 (Homo sapiens, UniProt O00321 1-342).
T10 sequence: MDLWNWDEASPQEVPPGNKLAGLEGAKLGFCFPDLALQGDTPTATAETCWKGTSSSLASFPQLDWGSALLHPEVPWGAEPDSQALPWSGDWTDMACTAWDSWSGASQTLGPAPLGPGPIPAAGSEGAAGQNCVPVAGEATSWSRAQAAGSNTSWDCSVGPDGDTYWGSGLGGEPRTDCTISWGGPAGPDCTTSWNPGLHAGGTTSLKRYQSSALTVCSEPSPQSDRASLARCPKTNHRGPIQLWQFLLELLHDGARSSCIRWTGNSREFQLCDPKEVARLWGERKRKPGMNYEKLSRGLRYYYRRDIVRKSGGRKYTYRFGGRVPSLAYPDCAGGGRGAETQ
As to conditions: protein: recombinant; tags: N-terminal GST; dsDNA, one strand shown. Summed up:
as §1

In test [17] the target is ETV1 (Homo sapiens, UniProt P50549 1-477). As to conditions: protein: recombinant; tags: N-terminal GST; dsDNA, one strand shown. Summed up: as §1
Chain of ETV1 (P50549 whole entry): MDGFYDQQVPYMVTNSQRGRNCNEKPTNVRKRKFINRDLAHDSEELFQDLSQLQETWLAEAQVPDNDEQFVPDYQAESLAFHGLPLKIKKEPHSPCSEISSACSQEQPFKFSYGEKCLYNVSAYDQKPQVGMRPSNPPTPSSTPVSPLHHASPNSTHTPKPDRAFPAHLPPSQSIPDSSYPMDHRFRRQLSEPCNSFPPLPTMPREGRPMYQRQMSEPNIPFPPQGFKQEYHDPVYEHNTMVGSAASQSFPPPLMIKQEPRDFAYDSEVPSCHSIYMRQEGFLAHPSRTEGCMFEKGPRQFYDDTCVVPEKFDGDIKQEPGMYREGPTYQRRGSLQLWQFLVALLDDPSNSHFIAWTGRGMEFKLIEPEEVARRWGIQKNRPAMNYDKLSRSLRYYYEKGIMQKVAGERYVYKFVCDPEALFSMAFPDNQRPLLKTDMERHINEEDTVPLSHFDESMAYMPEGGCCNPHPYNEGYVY

Chain of HSF1 (Q00613 whole entry): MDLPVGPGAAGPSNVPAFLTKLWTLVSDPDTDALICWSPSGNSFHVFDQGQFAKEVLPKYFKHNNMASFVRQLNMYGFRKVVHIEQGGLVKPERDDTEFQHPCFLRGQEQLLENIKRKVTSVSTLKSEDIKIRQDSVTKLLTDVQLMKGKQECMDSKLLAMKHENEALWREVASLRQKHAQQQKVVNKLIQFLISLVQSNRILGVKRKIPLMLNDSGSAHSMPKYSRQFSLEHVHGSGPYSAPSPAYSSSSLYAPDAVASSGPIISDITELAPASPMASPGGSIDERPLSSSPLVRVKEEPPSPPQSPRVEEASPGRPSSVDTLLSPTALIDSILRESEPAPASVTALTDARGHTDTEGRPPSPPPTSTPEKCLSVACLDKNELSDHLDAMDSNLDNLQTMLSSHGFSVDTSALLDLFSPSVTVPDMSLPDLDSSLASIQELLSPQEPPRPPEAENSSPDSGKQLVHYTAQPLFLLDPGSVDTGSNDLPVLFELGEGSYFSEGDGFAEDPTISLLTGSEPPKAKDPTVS
Chain of SPIB (Q01892 whole entry): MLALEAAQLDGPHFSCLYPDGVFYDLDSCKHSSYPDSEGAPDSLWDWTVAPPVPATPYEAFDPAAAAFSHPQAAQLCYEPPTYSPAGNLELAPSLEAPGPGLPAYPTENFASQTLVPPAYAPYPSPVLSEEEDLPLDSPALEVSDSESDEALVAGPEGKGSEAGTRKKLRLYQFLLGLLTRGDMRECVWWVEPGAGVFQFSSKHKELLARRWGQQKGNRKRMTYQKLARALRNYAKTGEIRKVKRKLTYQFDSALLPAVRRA

CGATAG: the binding signal is 1.07 fold enrichment (6-mer frequency, TF over GST control) in [1]; 1.11 fold enrichment (6-mer frequency, TF over GST control) in test [2]; 1.18 fold enrichment (6-mer frequency, TF over GST control) in [3]; 1.16 fold enrichment (6-mer frequency, TF over GST control) in test [4]; 1.15 fold enrichment (6-mer frequency, TF over GST control) in test [5]; 1.05 fold enrichment (6-mer frequency, TF over GST control) in test [6]. The binding signal is 1.1 fold enrichment (6-mer frequency, TF over GST control) in test [7]; 1.07 fold enrichment (6-mer frequency, TF over GST control) in [8]; 1.11 fold enrichment (6-mer frequency, TF over GST control) in test [9]; 1.15 fold enrichment (6-mer frequency, TF over GST control) in test [10]; 1.18 fold enrichment (6-mer frequency, TF over GST control) in test [11]; 1.14 fold enrichment (6-mer frequency, TF over GST control) in test [12]. The binding signal in test [13] was 1.18 fold enrichment (6-mer frequency, TF over GST control); in test [14], 1.12 fold enrichment (6-mer frequency, TF over GST control); in test [15] it was 1.16 fold enrichment (6-mer frequency, TF over GST control); in test [16], 1.16 fold enrichment (6-mer frequency, TF over GST control); in test [17], 1.16 fold enrichment (6-mer frequency, TF over GST control).
